# According to PubChem BioAssay (EPA / NIEHS):
# Records with an inconclusive call do not appear. The source made the active and inactive calls. The calls were made as follows: active = hit-call score of the fitted dose curve at least 0.9, where 1 is the maximum; inconclusive = response in the unintended direction; inactive = score below 0.9.
# Columns and labels:
# [1] = target: sheep Cyclooxygenase-2 (Cox2), PTGS2 (gene 443460) (UniProt P79208); test: NVS_ENZ_oCOX2: NovaScreen (NVS) Enzymatic Assay for sheep Cyclooxygenase-2 (Cox2) (AID 2283231)
# Outline: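 Enzyme from ovine placenta, cell-free; colorimetric absorbance read 0.66 hour after dosing, loss of signal vs DMSO. Screened in duplicate at 25 uM, then concentration-response up to 50 uM.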
# [2] = target: rat Catechol-O-Methyl Transferase (COMT), Comt (gene 24267) (UniProt P22734); test: NVS_ENZ_rCOMT: NovaScreen (NVS) Enzymatic Assay for rat Catechol-O-Methyl Transferase (COMT) (AID 2283235)
# Outline: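 Cell-free enzyme activity with protein extracted from rat dorsal striatum, measured by HPLC with absorbance detection. Compounds screened at 25 uM in duplicate; actives then run in concentration-response up to 50 uM, loss of signal versus DMSO.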
# [3] = target: sheep Cyclooxygenase-1 (Cox1), PTGS1 (gene 443551) (UniProt P05979); test: NVS_ENZ_oCOX1: NovaScreen (NVS) Enzymatic Assay for sheep Cyclooxygenase-1 (Cox1) (AID 2283239);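 also: actives reduce cyclooxygenase activity so potencies are for inhibitors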
# Outline: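 Cell-free colorimetric assay of enzyme activity in a native extract of ovine seminal vesicles. Absorbance was read 0.66 hour after compound addition. Loss of signal relative to the DMSO negative control was scored, with actives from the 25 uM duplicate primary screen retested in concentration series.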
# [4] = target: human Serotonin, 5-Hydroxytryptamine Receptor 5A (5HT5A), HTR5A (gene 3361) (UniProt P47898); test: NVS_GPCR_h5HT5A: NovaScreen (NVS) G Protein-Coupled Receptor Assay for human Serotonin, 5-Hydroxytryptamine Receptor 5A (5HT5A) (AID 2283251)
# Outline: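 Cell-free radioligand displacement binding on HEK293-derived membrane protein, 1 h incubation, filter-based scintillation counting. Primary screen in duplicate at 25 uM, actives followed in concentration series; loss of signal fitted versus DMSO.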
# [5] = target: human Adenosine A1 Receptor (AdoRA1), ADORA1 (gene 134) (UniProt P30542); test: NVS_GPCR_hAdoRA1: NovaScreen (NVS) G Protein-Coupled Receptor Assay for human Adenosine A1 Receptor (AdoRA1) (AID 2283254)
# Outline: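 Radioligand binding was run on human cortical membranes, cell-free, with filter-based scintillation counting 1 h after dosing. The primary screen was duplicate at 25 uM, followed by concentration series. Signal loss versus DMSO was fitted positive-direction.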
# [6] = target: human Adenosine A2a Receptor (AdoRA2a), ADORA2A (gene 135) (UniProt P29274); test: NVS_GPCR_hAdoRA2a: NovaScreen (NVS) G Protein-Coupled Receptor Assay for human Adenosine A2a Receptor (AdoRA2a) (AID 2283256)
# Outline: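 Radioligand displacement on HEK293-derived membrane protein, cell-free; filter-based scintillation counting 1.5 hours after dosing, loss of signal vs DMSO. Single-point duplicate screen at 25 uM, actives retested in concentration series.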
# [7] = target: human Vascular Endothelial Growth Factor Receptor 2 (VEGFR2), KDR (gene 3791) (UniProt P35968); test: NVS_ENZ_hVEGFR2: NovaScreen (NVS) Enzymatic Assay for human Vascular Endothelial Growth Factor Receptor 2 (VEGFR2) (AID 2283230)
# Outline: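 Cell-free recombinant VEGFR2 kinase, fluorescent substrate with electrophoretic mobility-shift separation; read 1 h after dosing. Screened at 25 uM in duplicate, hits to concentration-response up to 50 uM; loss-of-signal versus DMSO.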
# [8] = NVS_GPCR_bNPY_NonSelective: NovaScreen (NVS) G Protein-Coupled Receptor Assay for bovine Neuropeptide Y (NPY) Receptor, Non-selective Binding (AID 2283245)
# Outline: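 Bovine hippocampal membranes incubated 1 hour with radioligand and test chemical. Bound ligand measured by filter-based scintillation counting. Single-concentration screen at 25 uM in duplicate, then concentration-response up to 50 uM.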
# [9] = target: rabbit Imidazoline 2 Central (I2C), CKB (gene 100009085) (UniProt P00567); test: NVS_ENZ_rabI2C: NovaScreen (NVS) Enzymatic Assay for rabbit Imidazoline 2 Central (I2C) (AID 2283228)
# Outline: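 Rabbit brain membranes, cell-free; readout by filter-based scintillation counting 1.5 hours after dosing, loss of signal vs DMSO. Initial duplicate test at 25 uM, then concentration-response with 50 uM top concentration.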
# [10] = system: guinea pig Muscarinic, Peripheral (Mperiperal) Receptor, Non-selective Binding, gene 100379235; test: NVS_GPCR_gMPeripheral_NonSelective: NovaScreen (NVS) G Protein-Coupled Receptor Assay for guinea pig Muscarinic, Peripheral (Mperiperal) Receptor, Non-selective Binding (AID 2283250)
# Outline: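 Guinea pig bladder membranes, radioligand binding read 1 h after dosing by filter scintillation counting; loss of signal vs DMSO. Primary duplicate screen at 25 uM, then concentration-response up to 50 uM.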
# [11] = target: guinea pig Opioid, Kappa 1 Receptor (OpiateK), OPRK1 (gene 100135587) (UniProt P41144); test: NVS_GPCR_gOpiateK: NovaScreen (NVS) G Protein-Coupled Receptor Assay for guinea pig Opioid, Kappa 1 Receptor (OpiateK) (AID 2283252);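 also: radioligand displacement from kappa opioid receptor in guinea pig cerebellar membranes; active means reduced radioligand binding relative to DMSO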
# Outline: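 Signal is scintillation counts of filter-trapped radioligand bound to guinea pig cerebellar membrane receptor, measured 2 hours post-dosing. Activity is loss of binding versus DMSO, first at 25 uM in duplicate, then as concentration series for actives.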
# [12] = target: human Serotonin, 5-Hydroxytryptamine Receptor 6 (5HT6), HTR6 (gene 3362) (UniProt P50406); test: NVS_GPCR_h5HT6: NovaScreen (NVS) G Protein-Coupled Receptor Assay for human Serotonin, 5-Hydroxytryptamine Receptor 6 (5HT6) (AID 2283253)
# Outline: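 Radioligand binding to 5HT6 in HEK293-derived membranes, cell-free, 1 h after dosing; bound ligand measured by filter-based scintillation counting. Primary screen in duplicate at 25 uM; actives retested in concentration series.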
# [13] = target: Adenosine receptor A1 (Bos taurus) (UniProt P28190); test: NVS_GPCR_bAdoR_NonSelective: NovaScreen (NVS) G Protein-Coupled Receptor Assay for bovine Adenosine Receptor (AdoR), Non-selective Binding (AID 2283244)
# Outline: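 Bovine striatal membranes, radioligand displacement binding, 1 h after dosing, filter-based scintillation counting. Screened in duplicate at 25 uM, then concentration-response up to 50 uM; loss of specific binding relative to DMSO.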
# [14] = system: bovine Histamine 1 Receptor (H1), gene 281231; test: NVS_GPCR_bH1: NovaScreen (NVS) G Protein-Coupled Receptor Assay for bovine Histamine 1 Receptor (H1) (AID 2283246)
# Outline: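 Radioligand displacement on bovine cerebellar membranes, 1 h after dosing, filter-based scintillation read-out; loss of signal vs DMSO. Duplicate single-concentration screen at 25 uM, then concentration-response up to 50 uM for hits.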
# [15] = target: human Serotonin, 5-Hydroxytryptamine Receptor 2A (5HT2A), HTR2A (gene 3356) (UniProt P28223); test: NVS_GPCR_h5HT2A: NovaScreen (NVS) G Protein-Coupled Receptor Assay for human Serotonin, 5-Hydroxytryptamine Receptor 2A (5HT2A) (AID 2283249)
# Outline: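 Human cortex membranes, cell-free radioligand binding; filter-based scintillation read 1.5 h after dosing. Duplicate screen at 25 uM first; displacement of specific binding (loss of signal) versus DMSO.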
# [16] = target: bovine Dopamine Receptor (DR), Non-selective Binding, DRD1 (gene 281125) (UniProt Q95136); test: NVS_GPCR_bDR_NonSelective: NovaScreen (NVS) G Protein-Coupled Receptor Assay for bovine Dopamine Receptor (DR), Non-selective Binding (AID 2283241)
# Outline: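 Bovine striatal membranes; radioligand displacement read by filtration and scintillation counting 1 h after dosing, loss of signal vs DMSO. Screened in duplicate at 25 uM, then concentration-response for hits.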
# Sequence of human Serotonin, 5-Hydroxytryptamine Receptor 5A (5HT5A), HTR5A (gene 3361) (P47898 whole entry, looked up): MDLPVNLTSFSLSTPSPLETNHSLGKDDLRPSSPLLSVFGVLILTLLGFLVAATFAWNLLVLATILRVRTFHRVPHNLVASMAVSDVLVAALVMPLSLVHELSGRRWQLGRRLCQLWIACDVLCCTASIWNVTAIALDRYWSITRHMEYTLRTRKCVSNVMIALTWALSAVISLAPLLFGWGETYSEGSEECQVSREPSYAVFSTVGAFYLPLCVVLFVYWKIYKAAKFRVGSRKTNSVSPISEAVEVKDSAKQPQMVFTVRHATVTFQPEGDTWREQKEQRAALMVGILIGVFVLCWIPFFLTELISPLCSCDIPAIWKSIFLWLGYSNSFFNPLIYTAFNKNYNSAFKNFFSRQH
# Sequence of rabbit Imidazoline 2 Central (I2C), CKB (gene 100009085) (P00567 whole entry, looked up): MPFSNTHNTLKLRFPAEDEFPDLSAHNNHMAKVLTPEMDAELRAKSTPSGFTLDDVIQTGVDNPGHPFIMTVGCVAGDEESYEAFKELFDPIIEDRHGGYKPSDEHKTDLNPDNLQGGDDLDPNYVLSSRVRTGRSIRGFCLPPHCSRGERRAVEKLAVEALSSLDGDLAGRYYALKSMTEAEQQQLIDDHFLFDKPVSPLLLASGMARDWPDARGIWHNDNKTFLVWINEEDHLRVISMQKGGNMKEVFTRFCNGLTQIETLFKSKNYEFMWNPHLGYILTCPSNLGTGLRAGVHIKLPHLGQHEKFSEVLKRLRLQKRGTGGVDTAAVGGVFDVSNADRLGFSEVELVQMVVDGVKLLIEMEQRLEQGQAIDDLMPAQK
# Sequence of human Adenosine A1 Receptor (AdoRA1), ADORA1 (gene 134) (P30542 whole entry, looked up): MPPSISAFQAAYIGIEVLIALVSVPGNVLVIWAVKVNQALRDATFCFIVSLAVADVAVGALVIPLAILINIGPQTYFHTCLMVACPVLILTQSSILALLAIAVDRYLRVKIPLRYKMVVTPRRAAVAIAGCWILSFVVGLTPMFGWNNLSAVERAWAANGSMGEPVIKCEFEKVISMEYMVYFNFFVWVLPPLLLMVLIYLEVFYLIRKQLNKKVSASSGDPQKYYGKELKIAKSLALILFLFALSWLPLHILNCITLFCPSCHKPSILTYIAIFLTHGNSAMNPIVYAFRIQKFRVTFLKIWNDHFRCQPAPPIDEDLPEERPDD
# Sequence of human Serotonin, 5-Hydroxytryptamine Receptor 6 (5HT6), HTR6 (gene 3362) (P50406 whole entry, looked up): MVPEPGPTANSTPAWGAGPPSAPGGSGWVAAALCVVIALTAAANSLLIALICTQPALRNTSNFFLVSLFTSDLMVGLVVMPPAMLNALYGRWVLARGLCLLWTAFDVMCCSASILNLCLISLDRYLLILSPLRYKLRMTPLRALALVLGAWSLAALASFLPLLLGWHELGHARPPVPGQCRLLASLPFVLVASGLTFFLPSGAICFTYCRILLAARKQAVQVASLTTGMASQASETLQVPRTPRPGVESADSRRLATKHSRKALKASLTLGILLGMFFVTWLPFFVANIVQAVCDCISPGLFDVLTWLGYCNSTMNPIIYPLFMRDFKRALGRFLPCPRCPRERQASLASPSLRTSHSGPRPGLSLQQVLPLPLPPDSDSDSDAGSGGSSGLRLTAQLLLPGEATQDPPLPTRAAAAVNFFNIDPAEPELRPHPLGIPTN
# Sequence of human Vascular Endothelial Growth Factor Receptor 2 (VEGFR2), KDR (gene 3791) (P35968 whole entry, looked up): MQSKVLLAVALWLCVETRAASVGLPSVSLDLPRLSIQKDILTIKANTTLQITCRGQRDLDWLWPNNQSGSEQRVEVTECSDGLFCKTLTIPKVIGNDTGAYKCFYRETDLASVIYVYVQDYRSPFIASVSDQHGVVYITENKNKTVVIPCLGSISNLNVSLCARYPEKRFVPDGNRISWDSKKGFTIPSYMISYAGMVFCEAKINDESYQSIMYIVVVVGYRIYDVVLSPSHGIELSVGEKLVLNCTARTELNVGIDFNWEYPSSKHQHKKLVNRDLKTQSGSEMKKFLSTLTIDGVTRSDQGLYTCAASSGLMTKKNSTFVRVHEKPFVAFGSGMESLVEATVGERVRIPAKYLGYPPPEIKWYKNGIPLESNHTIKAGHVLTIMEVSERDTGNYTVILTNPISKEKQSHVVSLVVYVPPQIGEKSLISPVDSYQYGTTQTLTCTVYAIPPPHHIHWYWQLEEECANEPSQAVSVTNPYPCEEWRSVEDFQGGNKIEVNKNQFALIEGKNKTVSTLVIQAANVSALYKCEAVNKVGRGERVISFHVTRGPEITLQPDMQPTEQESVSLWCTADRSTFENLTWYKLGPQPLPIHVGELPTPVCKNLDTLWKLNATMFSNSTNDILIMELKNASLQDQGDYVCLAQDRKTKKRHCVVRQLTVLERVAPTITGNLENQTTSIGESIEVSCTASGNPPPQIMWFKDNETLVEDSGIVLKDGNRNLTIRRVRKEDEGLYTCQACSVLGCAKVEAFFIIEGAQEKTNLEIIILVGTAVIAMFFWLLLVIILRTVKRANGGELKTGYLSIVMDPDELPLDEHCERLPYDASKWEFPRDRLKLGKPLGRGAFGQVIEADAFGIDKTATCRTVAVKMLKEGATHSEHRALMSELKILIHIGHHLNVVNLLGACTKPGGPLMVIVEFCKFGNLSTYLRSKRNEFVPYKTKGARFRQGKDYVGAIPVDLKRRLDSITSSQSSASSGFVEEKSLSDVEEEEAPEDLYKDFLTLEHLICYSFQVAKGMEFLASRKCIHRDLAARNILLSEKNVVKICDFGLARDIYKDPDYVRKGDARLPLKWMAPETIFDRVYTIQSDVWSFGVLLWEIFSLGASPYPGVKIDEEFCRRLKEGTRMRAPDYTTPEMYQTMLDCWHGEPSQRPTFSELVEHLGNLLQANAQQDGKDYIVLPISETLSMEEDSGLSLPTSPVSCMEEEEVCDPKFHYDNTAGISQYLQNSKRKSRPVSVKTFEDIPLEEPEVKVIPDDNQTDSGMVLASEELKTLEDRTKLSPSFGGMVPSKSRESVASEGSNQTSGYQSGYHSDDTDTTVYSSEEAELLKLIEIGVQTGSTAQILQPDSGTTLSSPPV
# Sequence of sheep Cyclooxygenase-1 (Cox1), PTGS1 (gene 443551) (P05979 whole entry, looked up): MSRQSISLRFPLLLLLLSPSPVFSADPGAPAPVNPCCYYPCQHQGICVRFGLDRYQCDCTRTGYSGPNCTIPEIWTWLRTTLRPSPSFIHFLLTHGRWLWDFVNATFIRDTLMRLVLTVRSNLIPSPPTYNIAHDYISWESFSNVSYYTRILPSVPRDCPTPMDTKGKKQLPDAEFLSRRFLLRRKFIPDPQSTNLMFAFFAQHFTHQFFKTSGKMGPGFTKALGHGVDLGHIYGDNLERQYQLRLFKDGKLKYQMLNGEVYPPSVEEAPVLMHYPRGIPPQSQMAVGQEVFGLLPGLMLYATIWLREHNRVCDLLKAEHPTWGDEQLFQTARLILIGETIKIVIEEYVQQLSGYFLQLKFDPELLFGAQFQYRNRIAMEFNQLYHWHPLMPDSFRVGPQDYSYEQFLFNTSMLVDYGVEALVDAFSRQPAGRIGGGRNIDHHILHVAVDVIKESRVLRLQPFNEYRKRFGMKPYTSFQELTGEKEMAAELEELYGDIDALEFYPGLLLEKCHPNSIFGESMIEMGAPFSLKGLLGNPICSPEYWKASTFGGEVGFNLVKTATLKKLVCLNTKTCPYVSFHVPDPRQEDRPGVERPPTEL
# Sequence of guinea pig Opioid, Kappa 1 Receptor (OpiateK), OPRK1 (gene 100135587) (P41144 whole entry, looked up): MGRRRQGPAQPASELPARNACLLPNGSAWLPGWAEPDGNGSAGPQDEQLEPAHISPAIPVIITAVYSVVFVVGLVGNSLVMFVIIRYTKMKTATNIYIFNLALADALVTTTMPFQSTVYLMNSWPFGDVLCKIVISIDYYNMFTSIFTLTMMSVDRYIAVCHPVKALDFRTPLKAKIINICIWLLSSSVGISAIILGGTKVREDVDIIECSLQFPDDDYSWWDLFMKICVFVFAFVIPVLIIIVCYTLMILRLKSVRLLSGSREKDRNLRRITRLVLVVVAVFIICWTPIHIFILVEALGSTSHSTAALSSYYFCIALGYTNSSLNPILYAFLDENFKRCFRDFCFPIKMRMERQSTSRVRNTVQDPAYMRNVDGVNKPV
# Sequence of human Serotonin, 5-Hydroxytryptamine Receptor 2A (5HT2A), HTR2A (gene 3356) (P28223 whole entry, looked up): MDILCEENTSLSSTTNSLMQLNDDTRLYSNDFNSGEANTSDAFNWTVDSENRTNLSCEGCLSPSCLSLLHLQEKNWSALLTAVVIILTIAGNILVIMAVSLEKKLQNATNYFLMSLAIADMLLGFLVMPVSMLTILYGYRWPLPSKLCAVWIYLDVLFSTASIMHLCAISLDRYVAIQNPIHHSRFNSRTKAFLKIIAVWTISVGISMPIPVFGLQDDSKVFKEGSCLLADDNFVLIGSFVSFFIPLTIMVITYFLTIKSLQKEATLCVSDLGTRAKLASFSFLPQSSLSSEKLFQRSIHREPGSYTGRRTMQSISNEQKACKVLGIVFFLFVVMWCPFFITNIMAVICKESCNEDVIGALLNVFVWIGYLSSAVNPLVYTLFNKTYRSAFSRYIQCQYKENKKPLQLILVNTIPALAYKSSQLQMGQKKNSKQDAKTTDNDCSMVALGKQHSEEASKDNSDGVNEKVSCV
# Sequence of Adenosine receptor A1 (Bos taurus) (P28190 whole entry, looked up): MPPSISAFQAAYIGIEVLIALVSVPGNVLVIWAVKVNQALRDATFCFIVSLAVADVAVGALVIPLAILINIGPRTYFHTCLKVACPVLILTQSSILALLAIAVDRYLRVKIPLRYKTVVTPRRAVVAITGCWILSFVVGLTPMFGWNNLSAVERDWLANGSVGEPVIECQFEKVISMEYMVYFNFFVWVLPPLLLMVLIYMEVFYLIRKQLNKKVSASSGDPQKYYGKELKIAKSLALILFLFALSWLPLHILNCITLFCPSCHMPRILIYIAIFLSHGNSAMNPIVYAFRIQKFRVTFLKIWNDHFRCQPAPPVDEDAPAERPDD
# Sequence of rat Catechol-O-Methyl Transferase (COMT), Comt (gene 24267) (P22734 whole entry, looked up): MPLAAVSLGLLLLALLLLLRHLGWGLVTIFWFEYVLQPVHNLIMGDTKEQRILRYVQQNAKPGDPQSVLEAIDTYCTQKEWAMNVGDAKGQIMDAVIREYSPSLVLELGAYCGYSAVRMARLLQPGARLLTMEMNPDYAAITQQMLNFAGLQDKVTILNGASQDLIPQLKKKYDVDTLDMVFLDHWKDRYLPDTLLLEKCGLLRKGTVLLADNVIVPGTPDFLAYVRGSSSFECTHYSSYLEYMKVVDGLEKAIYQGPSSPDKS
structure (smiles),measurement,setting,value
CCCCCCCCOC(=O)c1cc(O)c(O)c(O)c1,AC50,[1],18.3 µM (active)
same,AC50,[2],2.54 µM (active)
same,outcome,[3],inactive
same,AC50,[4],25 µM (active)
same,AC50,[5],12.4 µM (active)
same,AC50,[6],8.09 µM (active)
CCCCCCCCCCCO,outcome,[7],inactive
same,outcome,[8],inactive
NCc1cccc(C2CCN(C(=O)c3ccc(C#Cc4ccccc4F)o3)CC2)c1,AC50,[9],7.1 µM (active)
same,AC50,[8],25 µM (active)
same,AC50,[10],9.09 µM (active)
same,AC50,[4],18.4 µM (active)
same,AC50,[11],25 µM (active)
same,AC50,[12],8.69 µM (active)
same,AC50,[5],15.8 µM (active)
CC(C)(C)c1cc(/C=C2\SC(N)=NC2=O)cc(C(C)(C)C)c1O,outcome,[7],inactive
same,outcome,[3],inactive
same,outcome,[13],inactive
same,outcome,[14],inactive
CN(C)c1ccc(C(=C2C=CC(=[N+](C)C)C=C2)c2ccc(N(C)C)cc2)cc1,outcome,[9],inactive
same,AC50,[7],0.572 µM (active)
same,AC50,[13],13.6 µM (active)
same,AC50,[8],11.2 µM (active)
same,AC50,[10],5.05 µM (active)
same,AC50,[4],1.99 µM (active)
same,AC50,[11],4.24 µM (active)
same,AC50,[12],13.9 µM (active)
same,AC50,[5],10.5 µM (active)
Cc1oc2c(NC(=O)c3c(Cl)cccc3Cl)cccc2c1C(C)(C)O,outcome,[9],inactive
same,AC50,[14],25 µM (active)
same,outcome,[5],inactive
CCCCCCCCCCCC[N+](C)(C)C,AC50,[9],2.13 µM (active)
same,outcome,[8],inactive
same,AC50,[15],4.04 µM (active)
same,AC50,[10],4.49 µM (active)
c1ccc(C[n+]2cccc3ccccc32)cc1,AC50,[9],11.9 µM (active)
same,AC50,[10],8.25 µM (active)
same,AC50,[11],11.8 µM (active)
Cc1c2ccccc2c(C)c2c1ccc1ccccc12,outcome,[7],inactive
same,AC50,[3],43.3 µM (active)
CN(C)C(=O)C1(N2CCCCC2)CCN(CC[C@@]2(c3ccc(Cl)c(Cl)c3)CN(C(=O)c3ccccc3)CCO2)CC1,outcome,[7],inactive
same,AC50,[16],4.5 µM (active)
same,AC50,[8],15.1 µM (active)
same,AC50,[15],0.957 µM (active)
same,AC50,[10],8.87 µM (active)
same,AC50,[4],15.7 µM (active)
same,AC50,[11],5.78 µM (active)
same,AC50,[12],23.6 µM (active)
same,outcome,[5],inactive
